These results are taken from ChEMBL document CHEMBL3988442, “University of Dundee, Small-Polar-MMV Screening Library” (2021).

Hit rate of the full screen: of about 48,000 compounds, about 13,000 (27%) showed an effect of 50% or more. The list shows a part of the results.

This experiment has as its system Wolbachia pipientis. Briefly: Anti-Wolbachia Cell-Based Screen. Format: functional. Set-up: scale not given: in the data most compounds retested in dose-response had high values. The following applies: 5 µM.
In the case of `Cc1ccc(S(=O)(=O)N2C[C@H](C3CC3)[C@@H](N)C2)cc1F`, the “Percent Effect” value amounted to -0.3318%.
On to `O=C1NCCc2c1sc1ccc(C(=O)N3CC[C@H](CO)[C@H](O)C3)cc21`, for which the “Percent Effect” value is 1.887%.
In the case of `O=S1(=O)NC(c2ccnc(N3CCOCC3)n2)=Nc2ccccc21` it was 140.3%; in that of `Cc1ccc(C(=O)NCc2ccc(N3CCNC(=O)C3)c(F)c2)cc1`, -3.953%; in that of `CCCNC(=O)CNc1ccc(C(=O)N2CCCCC2C)cc1C` (centres undefined), -8.167%.
On to `Cc1cnc(NC(=O)N2CCOCC2)s1`, for which the “Percent Effect” value is given as -16.98%.
As for `CCc1nc(C2CCCN2Cc2ccno2)no1` (centres undefined), the figure is 111.3%; as for `CCCn1nc2c(cc1=O)CN(Cc1nc(-c3ccoc3)no1)CC2`, 8.04%.
In the case of `Cc1cnc(C(=O)N2CCCC(n3cncn3)C2)cn1` (centres undefined) it was 95.37%; in that of `c1csc(-c2noc(CCCNC3CCc4ncnn4C3)n2)c1` (centres undefined), 7.784%.
In the case of `Cc1nn(C)c(C)c1-c1ccnc(N2CCCN(CC(C)C)CC2)n1` it was 93.07%.
In the case of `Cc1nc[nH]c1-c1nccn1-c1ccc(C(N)=O)c(N2CCCC2)c1`, the “Percent Effect” value came to 8.513%.
As for `COc1ccc(N2CCOCC3(CCCN(c4cnccn4)C3)C2)cc1` (centres undefined), the figure is -9.239%; as for `COCC(=O)Nc1nccn1Cc1ccc(Br)cc1`, 8.757%; as for `O=S1(=O)C[C@@H]2[C@H](C1)N(Cc1cc(F)cc(F)c1)CCN2CCO`, 1.937%.
In the case of `CC(C)(C)NC(=O)C1CSCN1S(=O)(=O)c1ccc(F)cc1` (centres undefined) it was 5.212%; in that of `CNc1ccc(CC2CCCN(Cc3c[nH]cn3)C2)nn1` (centres undefined), 113.9%.
As for `O=C(Nc1ccccc1OC1CCOC1)c1[nH]nc2c1CCCC2` (centres undefined), the figure is 13.6%; as for `Cc1cnn(CC(=O)N2CCC(c3ccn4nccc4n3)CC2)c1`, 130%; as for `O=C(c1cc(COc2ccc3c(c2)OCO3)[nH]n1)N1CCOCC1`, 16.23%.
In the case of `CCN(Cc1ccc2c(c1)OCCO2)C(=O)NCc1csc(C)n1`, the “Percent Effect” value came to -4.508%.
Consider `Cc1nnc2n1CCN(C(=O)c1cc(Cl)c[nH]1)C2`, for which the “Percent Effect” value is -1.056%.
Consider `CS(=O)(=O)NCC1CCCCN1C(=O)c1csc(-c2ccsc2)n1` (centres undefined), for which the “Percent Effect” value is recorded as 11.05%.
In the case of `CCCC(=O)Nc1cc(C(=O)NC(C)Cc2ccncc2)ccc1C` (centres undefined) it was 2.128%.
As for `O=C(O)[C@]12CCCN(Cc3cccnc3)[C@@H]1CCN(c1cnccn1)C2`, the figure is -19.78%; as for `NS(=O)(=O)Cc1ccc(CNC(=O)NCC2CCOC2)cc1` (centres undefined), -4.862%.
In the case of `N#Cc1ccc(N2CCCN(CC(=O)N3CCC3)CC2)cc1` it was 4.301%; in that of `CC(C)(C)CC1CCCN1Cc1nc(-c2ccco2)no1` (centres undefined), 1.615%.
In the case of `Cc1nn(C)c(C)c1S(=O)(=O)N(CC(N)=O)CC(C)C`, the “Percent Effect” value is 0.7063%.
Turning to `C[C@H]1CN(C)C[C@@]12COCCN(C(=O)Cc1ccccc1)C2.O=C(O)C(F)(F)F`, the “Percent Effect” value was 7.732%.
In the case of `CC(O)CC(C)(C)CNC(=O)NCc1cccc(-n2ccnc2)c1` (centres undefined) it was 13.1%; in that of `O=C(CCc1nc(Cl)n[nH]1)NC1CCCN(C2Cc3ccccc3C2)C1` (centres undefined), -44.69%.
Regarding `COCCNC(=O)C(C)n1cc(Br)cn1` (centres undefined), the “Percent Effect” value was 8.857%.
In the case of `O=C(NCC(F)(F)F)C1CCCN(Cc2ccno2)C1` (centres undefined) it was -13.93%; in that of `CC(NCCn1cccn1)c1ccccc1Cl` (centres undefined), 12.43%.
As for `O=S(=O)(c1ccc2c(c1)OCCO2)N1CCc2ccccc2C1`, the figure is 119.9%; as for `CS(=O)(=O)C1=C(O)C(=O)N(c2ccccc2)C1c1ccccc1` (centres undefined), 110.5%.
As for `Cc1noc(C)c1CN(C)C(=O)NC(C)Cc1ccco1` (centres undefined), the figure is 8.322%; as for `Cc1ncc(COc2ccc(N(C)S(C)(=O)=O)cc2)s1`, -0.05196%.
On to `CS(=O)(=O)NC[C@]12COC[C@H]1CN(C(=O)CCc1ccccc1)C2`, for which the “Percent Effect” value was -0.4913%.
As for `CCOCC(=O)N1CCC(CSCc2ccco2)CC1`, the figure is 4.494%; as for `Cn1ccnc(Nc2ccc3c(c2)CCN3C(=O)c2cccnc2)c1=O`, -3.992%; as for `CC(C)(O)CCc1cccc(C(=O)N2CCC[C@H]2C(N)=O)c1`, 102.3%.
As for `Cc1cc(C)nc(N2CCC(OCCN3CCCCC3)C2)n1` (centres undefined), the figure is 5.961%; as for `CN(C)C(=O)C1CN(Cc2nccs2)CCN(S(C)(=O)=O)C1` (centres undefined), 115%.
In the case of `COc1ccccc1OCC(=O)n1nc(C)c(C)c1C` it was -12.46%.
Turning to `CN(C)S(=O)(=O)N1CCC(c2cccc(Cc3ccccc3Cl)n2)CC1`, the “Percent Effect” value came to 111.4%.
As for `CC(=O)N1CCO[C@@H]2CN(C(=O)c3ccc4ncccc4c3)CC[C@@H]2C1.O=C(O)C(F)(F)F`, the figure is -0.4432%.
For `Cn1cnc(S(=O)(=O)N2CC3(CCN(CC4CC4)C3)C2)c1.O=C(O)C(F)(F)F.O=C(O)C(F)(F)F`, the “Percent Effect” value is 100.1%.
Take `Cc1cnn(CC2CCCCN2C(=O)c2ccc3[nH]cnc3c2)c1` (centres undefined): the “Percent Effect” value was determined as 112.2%.
As for `CCC(O)CN1CCN(C(=O)CCSC)CC1` (centres undefined), the figure is 1.956%; as for `CC(C)c1noc(CN(C)C(=O)c2ncn[nH]2)n1`, 4.654%.
As for `CN(C)C(=O)CNC(=O)Nc1cccc(Cl)c1SC(F)F`, the figure is -14%; as for `c1cncc(NCCCNC2CCSC2)c1` (centres undefined), 8.573%.
In the case of `CCNC(=O)[C@@H]1C[C@@H](NC(=O)c2ccc(C)cc2O)CN1CCCSC` it was 82.24%; in that of `C=C(C)CN(c1cn[nH]c1)S(=O)(=O)c1cccc(C#N)c1`, -12.41%.
In the case of `O=C(Cn1nc(-c2ccc(F)cc2)oc1=O)NCc1ccc(F)cc1`, the “Percent Effect” value is -3.011%.
As for `COc1cccc2c1OCCCN(Cc1ccc(C(N)=O)c(=O)[nH]1)C2`, the figure is -4.223%; as for `CC(C)CC(CNC(=O)c1cccnc1Oc1cccnc1)N(C)C` (centres undefined), -29.76%.
As for `CN(Cc1noc(C2CC2)n1)C1CCN(CC(=O)N2CCOCC2)C1` (centres undefined), the figure is 87.19%.
In the case of `Cc1nn(C)cc1CN1CCc2nc(-c3cccnc3)nc(O)c2C1` it was 87.93%.
Take `O=C(CN1CCOC1=O)N1CCC2(CCc3ccccc32)CC1`: the “Percent Effect” value is listed as -4.229%.
As for `Cc1cccc(N2CCCC3(C2)CN(c2nncs2)CCO3)c1` (centres undefined), the figure is -21.39%.
In the case of `CCN(C)c1ncnc2c1CCN(C(=O)N1CCCC1)CC2.O=C(O)C(F)(F)F` it was -2.138%; in that of `CCCn1[nH]cc/c1=N\C(=O)CN1CCC[C@H]1CO`, 0.9827%; in that of `Cc1ccnc(N2CCCC(c3nccn3C(C)C)C2)n1` (centres undefined), 2.014%.
In the case of `CN(C)CCNC(=O)c1sc2ccccc2c1C1CCC(CN)CC1.Cl` (centres undefined) it was 88.67%; in that of `Cc1ccccc1OCC1CCCN(C(=O)CNC(=O)N(C)C)C1` (centres undefined), 1.963%.
With `Cc1cccc(C2CCCN(C(=O)CN3C(=O)CCNC3=O)C2)c1` (centres undefined), the “Percent Effect” value turned out to be 2.396%.
As for `CCN(CC)C(CNC(=O)CCc1nc(C(C)C)no1)c1ccco1` (centres undefined), the figure is -1.128%; as for `Cn1cc(Cl)c(CN2CCn3nc(C(=O)N4CCCC4)cc3C2)n1`, -5.174%.
As for `O=C(c1ccccc1)N1CC2(CCNC2)OCc2ccccc21` (centres undefined), the figure is 116.8%.
As for `CN(CCSc1ccccc1)C(=O)C(c1cccnc1)N1CCOCC1` (centres undefined), the figure is 0.338%; as for `CC1CN(CC(=O)Nc2nncs2)CCN1Cc1nccn1C` (centres undefined), -11.48%; as for `Cc1nc(O)c2nnn(C[C@H]3CCCN3C(=O)C3CCCC3)c2n1`, 86.1%.
For `Nc1cc(-c2c[nH]nc2C2CCCN2S(=O)(=O)c2ccccc2)ccn1` (centres undefined), the “Percent Effect” value is 96.1%.
As for `COc1nccnc1N1CCC2(CC1)[C@H](O)C[C@@H]2OCCN(C)C`, the figure is -0.5657%; as for `O=C(c1cccc2c1OCCO2)N1CCCCC1Cn1cccn1` (centres undefined), 4.366%; as for `Cc1cc(N2CCC(NCCOc3ccccc3)CC2)nc(C)n1`, 2.138%.
As for `Cc1ccc(S(=O)(=O)N2CCC(Oc3ccccn3)CC2)c(C)c1`, the figure is 1.938%.
In the case of `CS(=O)(=O)Cc1noc(CN(Cc2ccco2)c2ccccc2)n1` it was -3.718%; in that of `CN1CCCC2(CC1)CCN(C(=O)CCc1ccccc1F)CC2`, -19.97%.
As to `CN(C)C(=O)CN1CCc2ncnc(NC3CCC3)c2CC1.O=C(O)C(F)(F)F`, the “Percent Effect” value turned out to be 114.3%.
Consider `COc1cccc(CN(C)CCCn2cnc3c(N)ncnc32)c1`, for which the “Percent Effect” value is reported as 85.72%.
As for `CCNC(=O)C(C)NC(=O)Nc1ccccc1SC(F)(F)F` (centres undefined), the figure is -8.555%.
As for `NS(=O)(=O)N1CCc2ccc(NC(=O)CCc3ccncc3)cc21`, the figure is -8.791%; as for `CC1c2ncc(Cn3cccn3)n2CCN1S(C)(=O)=O.O=C(O)C(F)(F)F` (centres undefined), 89.72%.
In the case of `COc1ccc(C(=O)NCc2ccon2)cc1F` it was -47.25%; in that of `O=C(NCc1cn2c(n1)CN(Cc1ccccn1)CC2)C1CCC1.O=C(O)C(F)(F)F.O=C(O)C(F)(F)F`, -6.874%.
As for `Cc1ccc(S(=O)(=O)N2CCCCC(N3CCN(C)CC3)C2)cc1F` (centres undefined), the “Percent Effect” value is -10.96%.
As for `CCCc1cc(C(=O)N2CC(c3ccncc3)C2)ccn1`, the figure is -34.73%.
As for `CC1CCN(S(=O)(=O)N2CCC(Oc3cnccn3)CC2)CC1`, the figure is 109.5%.
In the case of `COCCN(C)C(C)c1cccc(S(N)(=O)=O)c1` (centres undefined) it was 128.5%.
Consider `COc1ccc(CNC(=O)NCc2ccc(C(N)=O)cc2)cn1`, for which the “Percent Effect” value is 4.713%.
In the case of `Cc1ccc(N2C[C@H]3OCC[C@H]3[C@H](C(=O)NCC3CC3)C2)nn1.O=C(O)C(F)(F)F`, the “Percent Effect” value was 0.1783%.
In the case of `CC(=O)N1CCC(CCNC(C)c2cc(F)cc(F)c2)CC1` (centres undefined) it was -11.21%; in that of `Cc1occc1C(=O)N1CCCN(Cc2ncc(Cl)n2C)CC1`, 3.419%.
As to `CCn1cc(S(=O)(=O)N2CCCSc3ccccc32)cn1`, the “Percent Effect” value is -3.262%.
As for `Cc1nc(COC(=O)c2cccc3c2OCCO3)no1`, the figure is 110.5%.
